High-throughput results from PubChem.
RORgamma inh: blocks mouse ROR gamma transcriptional activity; AID 2551; P51450; Drosophila S2 Gal4-RORgamma UAS-luciferase reporter, 20 h; 5.4% of 310,000 active; Potency, µM (titrated, usually from 53.6 µM), for inactives: top-dose activity change, negative = inhibition, hits mostly inhibitors; note: potency is the fitted concentration of half-maximal effect; % is set by controls: 0 for no effect and ±100 for the full control effect; nearly all actives have a fitted effect of over 60% in size
Target sequence (P51450 whole entry, looked up, the tested form may be a part): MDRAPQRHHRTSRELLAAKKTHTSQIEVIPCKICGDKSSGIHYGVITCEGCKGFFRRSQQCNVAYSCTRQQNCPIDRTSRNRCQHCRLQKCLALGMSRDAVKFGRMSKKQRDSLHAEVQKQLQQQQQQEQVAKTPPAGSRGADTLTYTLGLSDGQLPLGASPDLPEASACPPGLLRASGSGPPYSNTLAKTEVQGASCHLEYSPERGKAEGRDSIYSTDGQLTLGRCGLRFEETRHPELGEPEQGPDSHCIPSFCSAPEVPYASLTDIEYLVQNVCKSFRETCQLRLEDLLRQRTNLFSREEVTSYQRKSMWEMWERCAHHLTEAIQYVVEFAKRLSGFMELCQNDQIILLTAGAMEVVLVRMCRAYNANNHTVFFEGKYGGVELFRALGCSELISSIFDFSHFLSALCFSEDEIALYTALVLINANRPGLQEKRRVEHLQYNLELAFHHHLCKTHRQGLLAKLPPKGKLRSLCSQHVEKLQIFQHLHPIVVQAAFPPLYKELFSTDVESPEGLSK
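Stable Schneider cell line, Gal4 DNA-binding domain fused to ROR gamma, UAS-luciferase. Cmpd 1 hr RT → CuSO4 700 uM final → 20 hr RT → luciferase reagent 10 min → luminescence.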
Gal4-VP16 FLuc: counter-screen for ROR gamma inhibitors: Gal4-VP16 reporter; Potency, µM (top dose mostly 53.6 µM), inactives show at the top dose activity, negative = inhibition, hits mostly inhibitors; Drosophila S2 Gal4-VP16 UAS-luciferase, luminescence, 20 h; 3.5% of 310,000 active;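 note: Gal4-VP16 expression switched on by copper sulfate through the metallothionein promoter; potency is the fitted concentration of half-maximal effect; % is set by controls: 0 for no effect and ±100 for the full control effect; nearly all actives have a fitted effect of over 50% in size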
TRPV1 potentiator: enhances activation of the human vanilloid receptor TRPV1. potentiation, % at 8.33 µM. TRPV1-expressing cells, Fluo-8 calcium influx, capsaicin EC20 potentiation. Q8NER1. AID 540277. 0.02% of 320,000 active; in the data active = potentiation above about 80%; inconclusive = between about 30% and that limit; note: 0% is about no effect
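TRPV1-expressing cells were cultured overnight at 35.5C and loaded with Fluo-8 calcium dye for 40 to 90 min at room temperature. After a 10 s baseline, compound was added and calcium influx was read kinetically for 3 min (ex 480/em 520 nm).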
TRPV1 agonist: human TRPV1 agonism; Q8NER1; TRPV1-expressing cells, Fluo-8 calcium influx, agonist mode; activation, % at 8.33 µM; 0.19% of 320,000 active; in the data active = activation above about 80%; inconclusive = between about 30% and that limit; note: 0% is about no effect
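Fluo-8 calcium influx in TRPV1-expressing cells, kinetic read (ex 480/em 520 nm). Compound added and read 3 min for agonist activity, followed by capsaicin at EC20 final and 2 min further read for enhancement.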
uPA surface inh: blocks generation of uPA at the cell surface | cell surface uPA generation assay, qHTS | Potency, µM (series often up to 38.3 µM), for inactives: top-dose activity change, negative = inhibition, hits mostly inhibitors | 0.31% of 330,000 active | AID 540303; active = well fitted inhibition curve with a large enough effect; inconclusive = small, poorly fitted or top-dose-only effect; inactive = no such curve, though single readings can be large or run the other way; tested in mouse RAW 264.7 cells; note: potency is the fitted concentration of half-maximal effect; % is set by controls: 0 for no effect and ±100 for the full control effect; nearly all actives have a fitted effect of over 55% in size
Active calls of the source: *; ? = inconclusive; / = no result shown; [ ] = remark or other dose. Only some compounds are listed: those with a hit (about 5.8% of all), similar ones and a draw of the others. Unless noted, calls come from the whole dose curve; as a rule, active = well fitted curve in the direction sought with a large enough effect; inconclusive = small, poorly fitted or top-dose-only effect, or another doubt; inactive = no such curve, though single readings can be large; an effect the other way counts as inactive or inconclusive.

SMILES	RORgamma inh	Gal4-VP16 FLuc	TRPV1 potentiator	TRPV1 agonist	uPA surface inh
COc1ccccc1N1CCN(C(c2ccccc2Cl)c2nnnn2C(C)(C)C)CC1 (stereo not drawn)	?	?	-4	12	7%
C=CCNC(=S)N/N=C/c1ccc(C(F)(F)F)cc1	0.71µM*	2.8µM*	30	2	-4%
CC(C)NC(=O)c1onc(CSc2ccc(C(C)C)cc2)c1C(=O)O	?	20µM*	0	4	-7%
Cn1c(=O)[nH]c(=O)c2c1nc([N+](=O)[O-])n2Cc1ccccc1	4µM*	5.6µM*	1	0	-18%
CCc1ccc(OCC(=O)NNC(=O)C2CCC2)cc1	/	/	1	-3	-1%
Cc1ccc(NC(=S)N2CCN(Cc3ccccc3)CC2)cc1	7.9µM*	-1%	-16	9	-9%
O=c1nccc(N/N=C/c2ccccc2O)[nH]1	3.5µM*	7.1µM*	-9	0	0%
COC(=O)C1=C[C@@H](C(=O)OC)C2C3=C(C(=O)[C@@]2(CC(C)C)NC(=O)c2ccccc2)[C@H](C)n2c(=O)n(C)c(=O)n2[C@@H]3C1 (stereo partly drawn)	13%	0%	/	/	/
O=C(NC(=S)N1CCN(C/C=C/c2ccccc2)CC1)c1ccco1	1.1µM*	4µM*	18	1	3%
Cc1cccc(C)c1N1C(=O)CC(N(O)c2ccccc2)C1=O (stereo not drawn)	11µM*	-1%	-25	-1	2%
N#C/C(=C(/O)COC(=O)CSc1ccc(Cl)cc1)c1nc2ccccc2[nH]1	10µM*	11µM*	7	0	0%
c1ccc(CNc2nc(-c3ccccc3)nc3ccccc23)cc1	17%	-6%	17	-2	2%
Nc1c(Cl)ncnc1N/N=C/c1ccnc2ccccc12	-28%	3%	-1	2	1%
Cc1ccc(OCCSCc2nc3ccccc3[nH]2)cc1	-31%	?	/	/	4%
CC(=O)Nc1c(Cl)cc(Cl)c2c1Cc1cc(Cl)ccc1-2	/	/	/	/	3%
COc1ccc(OCCCC(=O)Nc2nc(-c3ccccn3)cs2)cc1	10µM*	-28%	-3	25	3%
O=C(c1ccc(Cl)cc1)N1CCCCC(Sc2nnc(-c3ccc4c(c3)OCO4)o2)C1=O (stereo not drawn)	1.4µM*	?	6	3	-10%
CCC1=C2CC[C@H]3C(=O)N(c4ccccc4)C(=O)[C@H]3[C@H]2[C@@]2(Cc3ccccc3)C(=NCC3CC3)OC(=O)N2C1=O	9%	19%	/	/	/
Cc1cccc(NC(=O)c2nc[nH]c2C(=O)N[C@@H](Cc2ccccc2)C(=O)OCc2ccccc2)c1	2.2µM*	10µM*	9	7	-1%
Cc1nc2ccc(NC(=O)Cc3c(F)cccc3Cl)cc2s1	9%	1%	2	4	?
O=C(NNc1nc(-c2ccccc2)cs1)c1ccc(F)cc1	2µM*	11µM*	2	11	6%
COc1ccccc1C/C(N)=N/OC(=O)c1cccc([N+](=O)[O-])c1	10µM*	-24%	0	-3	-2%
CCCCCOc1ccc(CSc2n[nH]c(C)n2)cc1	-1%	-24%	13	-9	-4%
COc1ccc(OC)c(-n2c(-c3cc(-c4ccccc4)n[nH]3)n[nH]c2=S)c1	7.9µM*	?	1	-4	-5%
Cc1cc(C)c(NC(=O)CSc2nnc(Cc3cccn3C)n2-c2ccc(F)cc2)c(C)c1	28%	-6%	15	-1	/
SMILES	RORgamma inh	Gal4-VP16 FLuc	TRPV1 potentiator	TRPV1 agonist	uPA surface inh
COc1ccc(CCNC(=S)NCCc2ccc(OC)c(OC)c2)cc1OC	-25%	-4%	-21	?	-3%
Cc1sc2ncnc(N/N=C/c3cccc(O)c3)c2c1C	?	?	-4	5	5%
O=C(N/N=C1\CC(c2ccccc2)Oc2ccccc21)c1ccc(O)cc1 (stereo not drawn)	-38%	?	2	0	-1%
CCCCCCCCN=C(N)c1ccc(C(=O)OCC2CCCCC2)cc1	7.9µM*	2%	/	/	/
Clc1ccc(-c2nnc(Sc3nc4ccccc4o3)c3ccccc23)cc1	6.3µM*	?	-6	-7	-30%
CCC1=C2CC[C@H]3C(=O)N(CC)C(=O)[C@H]3[C@H]2[C@@]2(C)C(=NCC(=O)OC)OC(=O)N2C1=O	15%	-6%	/	/	/
c1ccc2nc(-c3ccc(N4CCOCC4)cc3)ccc2c1	1.4µM*	1.3µM*	28	-13	-8%
Cc1[nH]n(-c2ccccc2)c(=O)c1/C=N/NC(=O)C(C)C	6.3µM*	3.2µM*	-12	8	?
O=C(N/N=C/c1ccncc1)c1cccc([N+](=O)[O-])c1	7%	-2%	-11	10	/
CCC(Sc1ccccn1)C(=O)Nc1cccc([N+](=O)[O-])c1 (stereo not drawn)	16µM*	?	-18	?	-2%
CCOc1ccccc1NC(=O)C1=C(C)NC(=S)NC1c1cccs1 (stereo not drawn)	6.3µM*	20µM*	17	-8	5%
Clc1ccc(-c2csc3ncnc(NCCN4CCOCC4)c23)cc1	-1%	-10%	-16	9	7%
Cc1cccc(NC(=O)NCCc2ccc(Cl)cc2)c1	15%	17%[10 µM]	2	8	0%
CCOc1ccc(C(=O)NCc2ccco2)cc1OC	?	-25%	-11	-1	4%
CCOc1ccccc1CNC(=O)C1CCN(c2nnc(C)c3c(C)n(-c4ccc(C)cc4)nc23)CC1	13µM*	18µM*	9	?	?
COc1ccc(Br)c(C(=O)Nc2nc3ccccc3[nH]2)c1	-44%	5%	3	-4	0%
O=c1c(-c2ccc(O[C@@H]3O[C@H](CO)[C@@H](O)[C@H](O)[C@H]3O)cc2)coc2cc(O)cc(O)c12	6%	-16%	/	/	/
S=c1[nH]nc(-c2ccncc2)n1Cc1ccco1	8%	19%	-6	-8	3%
Clc1ccc(-c2nnc(-c3ccccc3)o2)c(Cl)c1	-22%	?	-19	?	-7%
CC(C)[C@H](NC(=O)[C@H](CCCCN)NC(=O)[C@@H](NC(=O)[C@@H]1CCCN1C(=O)[C@H](CCCN=C(N)N)NC(=O)[C@H](CCCN=C(N)N)NC(=O)[C@H](CCCCN)NC(=O)[C@H](CCCCN)NC(=O)CNC(=O)[C@@H](NC(=O)[C@@H]1CCCN1C(=O)[C@@H](N)CCCCN)C(C)C)C(C)C)C(=O)N[C@@H](Cc1ccc(O)cc1)C(=O)N1CCC[C@H]1C(=O)O	-23%	-6%	/	/	/
Cc1ccsc1/C=N/NC(=O)c1nnn(-c2nonc2N)c1C	?	?	-13	19	1%
CCOc1ccc(NC(=S)NCc2ccc3[nH]c(C)cc3c2)cc1	2.5µM*	10µM*	-12	1	8%
CCCCn1c(=O)c2[nH]c(C34CC5CC(CC3C5)C4)nc2n(CCCO)c1=O	?	-17%	/	/	/
N#Cc1ccc(C(=O)N2CCN(C(=O)C3CCCO3)CC2)cc1 (stereo not drawn)	/	/	3	-2	7%
COc1cc(/C=N/Nc2nncn2/N=C/c2ccc(O)c(OC)c2)ccc1O	-42%	?	-2	0	-15%
